Structures are written as SMILES. The panel holds about 83,000 compounds, 20% with a hit somewhere; the sample as a whole holds those more often.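 The endpoint reported here, percent growth, reads 100 for growth as untreated, 0 for no net growth and -100 for all cells dead.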 A number with no mark means an inactive call. Active and inactive are the calls of the source. Rule for the calls: active = growth percent below 10; inactive = the rest.

The assay concerns HOP-92 NSCLC. Nature of the assay: NCI-60 one-dose screen, 48 h (100 = growth as untreated, 0 = no growth, -100 = all killed). To be noted: 10 µM unless noted.
With `COc1ccc(NC(=O)c2sc3nc(C)c(C(=O)/C=C/c4cccc(OC)c4)cc3c2N)cc1`, the growth was 90.9%.

As for `Nc1nc2c([nH]1)c1[nH]c3ccccc3c1c1[nH]c3ccccc3c21`, the growth is -2.6% (active).

Take `Cc1ccc(-c2nc3nc(-c4ccc(F)cc4)nc(N4CCNCC4)c3o2)cc1`: the growth was 90.8%.

With `COc1ccc(OC)c(C(=O)/C=C/c2cc3c(c(OC)c2OC)OCO3)c1`, the growth was 62.2%.

Take `CN1C(=O)/C(=C/c2ccc(C(=O)Nc3ncc(Cc4ccc(Cl)cc4)s3)cc2)SC1=S`: the growth was 51.6%.

In the case of `O=C(OCc1ccc2c(Cl)cc(Cl)c(O)c2n1)n1cncn1`, the growth was 49.4%.

For the compound `C[C@]12C=CC(=O)C=C1CCC1C2[C@@H](O)C[C@@]2(C)C1CC[C@]2(O)C(=O)COC(=O)CCC(=O)O` (stereo partly drawn), the growth is 87.1%.

For the compound `COc1ccc2c(c1)c(-c1noc(C(=O)c3cn(C)c4ccc(Br)cc34)n1)cn2C`, the growth is 108%.

In the case of `COc1ccc(/C=N/C2=C(C#N)C(c3cccc(Cl)c3)c3c(ccc4ccccc34)O2)cc1` (stereo not drawn), the growth is 44.8%.

For `Cc1ccccc1Cn1cnc2ccc(-c3cc(NC(=O)c4ccc(NC5CCN(C)CC5)cc4)n[nH]3)cc21`, the growth is 92.4%.

Turning to `O=C1CC(N2C(=O)/C(=C/C(Cl)=C\c3ccc([N+](=O)[O-])cc3)SC2=S)C(=O)N1c1ccc(Cl)cc1` (stereo not drawn), the growth is -18.6% (active).

For the compound `CCN(CC)CCOc1ccc(-c2c(-c3ccccc3)c(=O)oc3ccccc23)cc1`, the growth is 84.3%.

`CCNC(=O)c1[nH]cc(-c2ccccc2)c1-c1cc(OC)c2c(c1OC)OCO2`: the growth was 83.9%.
